In the library only some 21% were active in any assay of this set; here they are far more common.
Pf growth 48h = P. falciparum growth inhibition at 48 hours (one generation); Potency, µM (series often up to 28.7 µM), hits mostly inhibitors; 310,000 tested, 5.9% active; AID 504832; P. falciparum luciferase growth in erythrocytes, 48 h; active = well fitted inhibition curve with a large enough effect; inconclusive = small, poorly fitted or top-dose-only effect, or another doubt; inactive = no such curve, though single readings can be large or run the other way
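Erythrocytes infected with P. falciparum carrying an integrated firefly luciferase reporter (2% hematocrit, 0.1% parasitemia final) were exposed to compounds in RPMI 1640 with 0.5% Albumax at 37 C, 5% CO2. Growth inhibition was scored as reduced luminescence.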
Shiga toxin inh = Shiga toxin inhibition | Vero cells, Shiga toxin protein synthesis inhibition reporter | inhibition, % at 38.7 µM | 290,000 tested, 9.2% active | AID 2315; in the data active = inhibition mostly above about 28%, no sharp cut-off; inactive = mostly below about 43%
NS1 inh = influenza NS1 inhibition; Potency, µM (doses to about 46.1 µM); 270,000 tested, 0.4% active; note: actives are rising curves; nearly all actives have a fitted effect of over 50% in size
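OD600 was taken as the measure of yeast growth restored by compound in an NS1-expressing S. cerevisiae strain. Cells had been washed out of glucose medium and diluted 1:100 into galactose -URA medium, pH 6.0.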
Cycloheximide cs = counter-screen for Shiga toxin inhibitors: cycloheximide protein synthesis inhibition | cell reporter, cycloheximide protein synthesis inhibition counterscreen | max response, % | 300,000 tested, 12% active | AID 2314; in the data active = max response mostly above about 13%, no sharp cut-off; inactive = mostly below about 14%; note: read at 38.3 µM for the half of the compounds with a filed dose
SARS PLP yeast = SARS-CoV PLP inhibition in yeast. Potency, µM (highest dose often 32.9 µM), hits mostly activators. AID 485353. 330,000 tested, 0.19% active. S. cerevisiae expressing SARS-CoV PLpro, growth rescue; note: nearly all actives have a fitted effect of over 55% in size
Pf growth 96h = P. falciparum growth inhibition at 96 hour, primary screen for plastid delayed-death inhibitors | 320,000 tested, 6.9% active | AID 504834 | Potency, µM (series often up to 28.7 µM), most hits filed as inhibitors | P. falciparum luciferase reporter growth, 96 h; active = well fitted inhibition curve with a large enough effect; inconclusive = small, poorly fitted or top-dose-only effect, or another doubt; inactive = no such curve, though single readings can be large or run the other way
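Cell-based qHTS: luciferase-tagged P. falciparum in erythrocytes (2% hematocrit, 0.05% parasitemia final) incubated with compounds for 96 hours, 37 C, 5% CO2; luciferase detection reagent then added and luminescence measured.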
Hits are given with their value. Unless noted, calls come from the whole dose curve.

`COc1ccc(CCNC(=O)Cc2ccccc2)cc1OC` gave Pf growth 48h inactive, NS1 inh inactive, Cycloheximide cs inactive, SARS PLP yeast inactive and Pf growth 96h inactive.
Screening COc1ccccc1NC(=O)C(=O)N/N=C/c1cccs1 returned Pf growth 48h inactive, Shiga toxin inh 99, NS1 inh inactive, Cycloheximide cs 38, SARS PLP yeast inactive and Pf growth 96h inactive.
Screening CCN(CC)c1nc(SCCOC(=O)Nc2ccccc2)nc(N(CC)CC)n1 returned Pf growth 48h inconclusive, Shiga toxin inh inactive, NS1 inh inactive, Cycloheximide cs 16, SARS PLP yeast inactive and Pf growth 96h 10µM.
Screening CCN(CC)S(=O)(=O)c1ccc2c(c1)nc(CCC(=O)Nc1ccc3c(c1)OCO3)n2CC returned Pf growth 48h inconclusive, Shiga toxin inh inactive, NS1 inh inactive, Cycloheximide cs inactive, SARS PLP yeast inactive and Pf growth 96h 6.57µM.
For CN(CCOc1ccc(Cl)cc1)C(=O)C1CCN(C(=O)c2ccc(Cl)cc2)CC1 the results were Pf growth 48h inconclusive, Shiga toxin inh inactive, NS1 inh inactive, Cycloheximide cs inactive, SARS PLP yeast inactive and Pf growth 96h inconclusive.
CC(C)(C)NC(=O)C(c1ccc(O)cc1)N(Cc1ccco1)C(=O)Cn1nnc(-c2cccs2)n1 (stereo not given) was read as Pf growth 48h 13.1µM, Shiga toxin inh inactive, NS1 inh inactive, Cycloheximide cs inactive, SARS PLP yeast inactive and Pf growth 96h inactive.
Screening COc1ccc(Cl)cc1C(=O)NNC(=O)c1cc2ccccc2o1 returned SARS PLP yeast inactive.
For O=C(Cn1cc(C(=O)c2ccccc2F)c2ccccc21)NCc1ccco1 the results were Pf growth 48h inactive, Shiga toxin inh inactive, NS1 inh inactive, Cycloheximide cs inactive, SARS PLP yeast inactive and Pf growth 96h inactive.
`CCn1ncc(C(=O)Nc2cc(C)on2)c1C` gave Pf growth 48h inactive, Shiga toxin inh inactive, NS1 inh inactive, Cycloheximide cs 47, SARS PLP yeast inactive and Pf growth 96h inactive.
Screening COc1ccc(-c2csc(-c3ccccc3)n2)c(OC)c1 returned Pf growth 48h inactive, Shiga toxin inh 115, Cycloheximide cs 53, SARS PLP yeast inactive and Pf growth 96h inactive.
`CCCCCCOc1ccc(/C=N/NC(=O)C2CC2)cc1` gave Pf growth 48h inconclusive, Shiga toxin inh inactive, NS1 inh inactive, Cycloheximide cs inactive, SARS PLP yeast inactive and Pf growth 96h inactive.
COc1ccccc1OC[C@H](O)COC(N)=O was read as Pf growth 48h inactive and Pf growth 96h inactive.
For O=C(CCNC(=O)C1CCN(S(=O)(=O)c2ccccc2)CC1)Nc1cccc(C(F)(F)F)c1 the results were Pf growth 48h inactive, Shiga toxin inh inactive, NS1 inh inactive, Cycloheximide cs 16, SARS PLP yeast inactive and Pf growth 96h inactive.
For CC1(CC(=O)Nc2ccccc2)NC(=S)N(c2ccccc2)N1 (stereo not given) the results were Pf growth 48h inactive, Shiga toxin inh 44, NS1 inh inactive, Cycloheximide cs 24, SARS PLP yeast inactive and Pf growth 96h inactive.
COc1ccc(NC(=O)CSc2ccccc2)c([N+](=O)[O-])c1 was read as Pf growth 48h inactive, Shiga toxin inh 98.8, Cycloheximide cs 60.2, SARS PLP yeast inactive and Pf growth 96h inactive.
CN(Cc1ccccc1)C(=O)CN1C(=O)NC(C)(c2ccc(Cl)cc2)C1=O (stereo not given) was read as Pf growth 48h inactive, Shiga toxin inh inactive, NS1 inh inactive, Cycloheximide cs inactive, SARS PLP yeast inactive and Pf growth 96h inactive.
Cc1ccc(-c2nnc(N3CCCCC3)c3ccccc23)cc1S(=O)(=O)N(C)C was read as Pf growth 48h inconclusive, Shiga toxin inh inactive, NS1 inh inactive, Cycloheximide cs inactive, SARS PLP yeast inactive and Pf growth 96h inconclusive.
For Cc1cc2oc3c(c(=O)c2cc1C)C(c1ccc(F)cc1)N(CCCN1CCOCC1)C3=O (stereo not given) the results were Pf growth 48h 11.7µM, Shiga toxin inh inactive, NS1 inh inactive, Cycloheximide cs inactive, SARS PLP yeast inconclusive and Pf growth 96h 10.4µM.
For COc1ccccc1NC(=O)CC(=O)CSc1nnc(-c2ccc(C)cc2)n1C the results were Pf growth 48h 11.7µM, Shiga toxin inh inactive, NS1 inh inconclusive, Cycloheximide cs inactive, SARS PLP yeast inactive and Pf growth 96h inactive.
Screening CCc1nnc(NC(=O)c2n[nH]c(=O)c3ccccc23)s1 returned Pf growth 48h inactive, Shiga toxin inh inactive, NS1 inh inactive, Cycloheximide cs inactive, SARS PLP yeast inactive and Pf growth 96h inactive.
For CCOC(=O)C1=CN(c2cccc(F)c2)C=C(C(=O)OCC)C1c1cc(OC)c(O)c([N+](=O)[O-])c1 the results were Pf growth 48h 10.4µM, Shiga toxin inh inactive, NS1 inh inactive, Cycloheximide cs inactive, SARS PLP yeast inactive and Pf growth 96h inconclusive.
CCOC(=O)c1sc(NC(=O)CSc2nnc(-c3ccc(OC)cc3)n2CCOC)nc1C was read as Pf growth 48h inconclusive, Shiga toxin inh inactive, NS1 inh inactive, Cycloheximide cs inactive, SARS PLP yeast inactive and Pf growth 96h 13µM.
CC(C)(C)c1ccc(C(=O)Nc2ccc(N3CCOCC3)cc2)cc1 was read as Shiga toxin inh inactive, NS1 inh inactive, Cycloheximide cs inactive, SARS PLP yeast inactive and Pf growth 96h inconclusive.
Screening O=C(NNC(=O)C1CC1)c1cc(Br)c(Br)s1 returned SARS PLP yeast inactive.
For COc1ccc(CSc2nc(C)cc(C)c2S(C)(=O)=O)cc1 the results were Pf growth 48h inactive, Shiga toxin inh inactive, Cycloheximide cs inactive, SARS PLP yeast inactive and Pf growth 96h inactive.
Screening COc1ccc(OC)c(-c2nc(C(=O)NC3CCN(Cc4ccccc4)CC3)cc3c2[nH]c2ccccc23)c1 returned Pf growth 48h 8.3µM, Shiga toxin inh inactive, NS1 inh inactive, Cycloheximide cs inactive, SARS PLP yeast inactive and Pf growth 96h 3.7µM.
For O=C(CSc1nnc2ccccn12)Nc1cccc(S(=O)(=O)N2CCOCC2)c1 the results were Pf growth 48h inactive, Shiga toxin inh inactive, NS1 inh inactive, Cycloheximide cs inactive, SARS PLP yeast inactive and Pf growth 96h inactive.
For COC(=O)c1ccc(C2NC(=S)N(c3ccccc3)C(C)=C2C(=O)Nc2ccccc2OC)cc1 (stereo not given) the results were Pf growth 48h 13µM, Shiga toxin inh inactive, NS1 inh inactive, Cycloheximide cs inactive and SARS PLP yeast inactive.
For CC(C)C[C@H](NC(=O)[C@H](CC(C)C)NC(=O)[C@H](Cc1ccccc1)NC(=O)[C@@H](N)CO)C(=O)N[C@@H](CCCN=C(N)N)C(=O)N[C@@H](CC(N)=O)C(=O)O the results were Shiga toxin inh inactive and Cycloheximide cs inactive.
CC(C)Oc1ccc(C(=O)Nc2ncn[nH]2)cc1 was read as Pf growth 48h inactive, Shiga toxin inh inactive, NS1 inh inactive, Cycloheximide cs inactive, SARS PLP yeast inactive and Pf growth 96h 10µM.
Nc1nc(SCc2ccc([N+](=O)[O-])cc2)nc2nc3c(cc12)CCCC3 was read as Pf growth 48h inconclusive, Shiga toxin inh inactive, NS1 inh inactive, Cycloheximide cs inactive, SARS PLP yeast inactive and Pf growth 96h 1.5µM.
`COc1cc(-c2nc3cc(C)ccn3c2NC2CCCCC2)ccc1-c1ccc(C(C)=O)cc1` gave Pf growth 48h 5.2µM, SARS PLP yeast inactive and Pf growth 96h 10µM.

Screens from PubChem BioAssay.
